The list is not random: actives were taken first. Their share in the collection is about 19%.
DT40 TDP1 CPT – growth inhibition of DT40 Tdp1-/-;hTDP1 cells with camptothecin (screen for TDP1 inhibitors) | chicken DT40 Tdp1-/-;hTDP1 cells + 20 nM CPT, ATP luminescence, 48 h | Potency, µM (titrated, usually from 46.2 µM), inactives show at the highest dose activity change, negative = growth inhibition, most hits filed as inhibitors | hit rate 12% among 420,000; note: potency is the fitted concentration of half-maximal effect; nearly all actives have a fitted effect of over 55% in size
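Cell growth measured by CellTiter-Glo luminescence after a minimum 48 h, 37 C compound exposure with 20 nM CPT in Tdp1-knockout DT40 cells stably expressing hTDP1, seeded 400/well; qHTS titration format.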
DT40 TDP1 no CPT – qHTS for Inhibitors of human tyrosyl-DNA phosphodiesterase 1 (TDP1): qHTS in cells in absence of CPT; DT40 Tdp1-/- hTDP1 cells, no CPT, ATP luminescence, 48 h; Potency, µM (highest dose often 46.2 µM), without a hit: at the top dose activity change, negative = growth inhibition, actives largely listed as inhibitors; hit rate 15% among 420,000; AID 686978, 2013; note: potency is the fitted concentration of half-maximal effect; nearly all actives have a fitted effect of over 55% in size
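Growth of hTDP1-complemented DT40 Tdp1-knockout cells is measured by ATP luminescence after at least 48 hr compound exposure at 37 °C, with DMSO substituting for the 20 nM CPT used in the parallel screen.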
HT1080 IDH1KD tx – toxicity to HT-1080 IDH1 knockdown cells (counter line). HT-1080 IDH1 knockdown viability, ATP luminescence, 48 h. Potency, µM (top dose mostly 46.1 µM), for the others: at the top dose activity, negative = toxicity, most hits filed as cytotoxic. hit rate 2% among 360,000. AID 686971;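 note: potency is the fitted concentration of half-maximal effect; 0% = DMSO wells and -100% = cell-free medium wells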
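In this qHTS, HT-1080 cells depleted of IDH1 are exposed for 48 h at 37 °C to compound titrations. Toxicity is scored from CellTiter-Glo luminescence, with DMSO as full viability and medium alone as none.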
HT1080NT lethal – kills 2HG-producing HT-1080-NT fibrosarcoma cells. HT-1080-NT fibrosarcoma viability, CellTiter-Glo ATP luminescence, 48 h. Potency, µM (series often up to 46.1 µM), for inactives: top-dose activity, negative = less viability, usual class: cytotoxic. hit rate 1.6% among 360,000. AID 686970;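 note: NT is the 2HG producing partner of a matched IDH1 knockdown line; potency is the fitted concentration of half-maximal effect; 0% = DMSO-treated cells and -100% = media-only wells without cells; nearly all actives have a fitted effect of over 55% in size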
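Viability of the 2HG-overproducing fibrosarcoma line after 48 hours of compound exposure at 37 degrees C was determined by luminescence with CellTiter-Glo, and concentration-effect curves were then fitted and categorized.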
IL1B secr inh – inflammasome signaling inhibition, IL-1 beta readout | THP-1 LPS/ATP IL-1B secretion, AlphaLISA, 16 h; active compounds read low | activity change, % at 57.5 µM | hit rate 4.7% among 360,000 | AID 743279; in the data active = activity change below about -50%; inconclusive = mostly about -30% to -49%
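Secreted IL-1B measured by AlphaLISA bead assay after 16 h compound exposure of THP-1 cells; compounds (final up to 57.5 uM) added 1 h before LPS (250 ng/mL) and ATP (1.25 mM) stimulation; lower signal means less secretion.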
Numbers without * were called inactive; i = inactive; ? = inconclusive; . = no result given; [ ] = dose if it differs, or a comment. Unless noted, calls come from the whole dose curve; as a rule, active = well fitted curve in the direction sought with a large enough effect; inconclusive = small, poorly fitted or top-dose-only effect, or another doubt; inactive = no such curve, though single readings can be large; an effect the other way counts as inactive or inconclusive. Unless noted, % is set by controls: 0 for no effect and ±100 for the full control effect.

SMILES | DT40 TDP1 CPT | DT40 TDP1 no CPT | HT1080 IDH1KD tx | HT1080NT lethal | IL1B secr inh
O=C1Nc2ccccc2C(O)(C(=O)NC2CC2)N1c1ccc(Cl)c(Cl)c1 (stereo not drawn) | 7% | -23% | 13% | 21% | 4
CCOC(=O)CCn1cnc2onc(-c3cc(OC)ccc3Cl)c2c1=O | 22% | -13% | . | . | .
O=C(O)c1cc(S(=O)(=O)NCC2CCCO2)ccc1Cl (stereo not drawn) | -19% | 0% | 7% | 13% | 2
Cc1ccc(O)c(C(=O)CC(=O)c2ccc(C(C)(C)C)cc2)c1 | 7.3µM* | 4.6µM* | -4% | -22% | 31
CC(=O)NC(Cc1ccccc1F)C(=O)NC1CCN(C(=O)NCc2ccccc2)CC1 (stereo not drawn) | -11% | 5% | 3% | 1% | 25
NNc1nc(-c2ccccc2)nc2sc3c(c12)CCCC3 | ? | 21µM* | -11% | -18% | -15
CCC(C)n1c(=N)c(C(=O)NCc2ccccc2)cc2c(=O)n3cc(C)ccc3nc21 (stereo not drawn) | ? | 16µM* | . | . | .
COc1ccc(N(C(=O)Cc2cccs2)C(C(=O)NC2CCCCC2)c2cccn2C)cc1OC (stereo not drawn) | -1% | -18% | 0% | 1% | -6
Cc1cccc(Cn2c(NCC(C)O)nc3c2c(=O)n(C)c(=O)n3C)c1 (stereo not drawn) | 12µM* | 10µM* | -12% | -6% | -11
COC(=O)/C=C1\OCc2c(F)cccc21 | -20% | -4% | 3% | 15% | 19
CC(C)C(NS(C)(=O)=O)c1nnc2n1CCN(Cc1cccc3ncccc13)CC2 (stereo not drawn) | -1% | -13% | . | . | .
COc1ccccc1NC(=S)N/N=C/c1cccc(C)c1 | ? | ? | 3% | 0% | 10
O=S(=O)(c1ccccc1)c1nc(-c2ccccc2Cl)oc1NCCN1CCOCC1 | ? | ? | 5% | 1% | -17
CC(c1ccco1)N(C(=O)c1ccccc1F)c1ccccn1 (stereo not drawn) | 11% | -7% | 14% | 6% | 3
Oc1ccc(N2CCN(Cc3c(-c4ccccc4)nc4ccccn34)CC2)cc1 | ? | 15µM* | -18% | -19% | -12
Cc1ccn2c(Cc3ccccc3)c(-c3ccccc3)nc2c1 | 18µM* | 18µM* | 6% | 3% | 39
C[C@@H]1CN([C@H](C)CO)C(=O)c2cc(Br)cnc2O[C@@H]1CN(C)C(=O)c1ccccc1 | 2% | 4% | 6% | 12% | 8
CC(=O)c1c(C(C)=O)c(C)n(-c2nc(-c3ccc(Br)cc3)c(C)s2)c1C | 18µM* | 16µM* | -15% | -6% | -28
COC(=O)[C@@]1(Sc2ccc(C)cc2)CC(=O)N[C@@H]1c1ccc(C(F)(F)F)cc1 | 15µM* | 21µM* | -18% | -17% | ?
Cc1cnc(CNc2nc(-c3ccc4c(c3)OCO4)nc3ccccc23)cn1 | -20% | -19% | . | . | .
CN(C(=O)CSc1nnc(C(F)(F)F)n1C)c1c(N)n(Cc2ccccc2)c(=O)[nH]c1=O | -4% | 7% | -1% | -2% | 15
O=C(Nc1cccc([N+](=O)[O-])c1)c1cccc(C(=O)Nc2cccc([N+](=O)[O-])c2)c1 | ? | 7.3µM* | 5% | 1% | -22
CC(C)C[C@@H]1Cc2[nH][nH]c(=O)c2[C@H](C)O1 | 4% | -29% | 5% | 10% | 44
CC1Cc2ccccc2N1C(=O)CSc1nnc2n1C(C)(C)Cc1ccccc1-2 (stereo not drawn) | 21µM* | 21µM* | 1% | 1% | 0
COc1cc(CN2CCOc3ccc(CN4CCC(O)(c5cccnc5)CC4)cc3C2)cc(OC)c1 | 6%[9.04 µM] | -12% | . | . | .
SMILES | DT40 TDP1 CPT | DT40 TDP1 no CPT | HT1080 IDH1KD tx | HT1080NT lethal | IL1B secr inh
CCc1ccc(NS(=O)(=O)c2ccc3[nH]cc(C(=O)NCCc4ccccc4)c(=O)c3c2)cc1 | 5% | 6% | . | . | .
O=C(C1=C(O)C(=O)N(Cc2ccco2)C1c1ccccc1)c1cccs1 (stereo not drawn) | -13% | -3% | 16% | 19% | 0
COc1ccc(NC(=O)Cn2c(SCc3ccc(F)cc3)nc3cccnc32)cc1OC | 3.7µM* | 2.3µM* | . | . | .
Cc1c(C(=O)N2CCOCC2)sc(NC(=O)c2ccccc2F)c1C#N | -6% | -11% | 12% | -14% | 5
COc1ccc(-c2c(C)[nH]n3c(=O)c(Cc4ccccc4)c(C)nc23)cc1 | 13µM* | 21µM* | ? | -16% | -1
Cc1cc(C)n2c(NC3CCCC3)c(-c3cc4ccccc4o3)nc2n1 | ? | ? | 4% | -29% | 15
O=C(NCCc1nnc2n1CCN(CC1CC=CCC1)CC2)c1ccc(F)cc1 (stereo not drawn) | 0% | -6% | . | . | .
O=C(C[n+]1csc2ccccc21)c1cccc([N+](=O)[O-])c1 | 11µM* | 10µM* | . | . | .
CS(=O)(=O)Nc1cccc(C(=O)OCCCOc2ccc(F)cc2)c1 | -18% | 5% | -23% | -18% | 20
CCC(O)c1cnc(OCc2ccccc2)nc1OCc1ccccc1 (stereo not drawn) | ? | 18µM* | -23% | -24% | 0
CS(=O)(=O)c1ccc(C(=O)N(Cc2ccccc2)c2ccccc2)cc1 | ? | ? | 10% | -4% | 11
COc1ccc(/C=C/c2nc(C#N)c(NC3CCCCC3)o2)cc1OC | 21µM* | 21µM* | . | . | .
CC(C)(C)c1ccc(C(=O)C2CC2)cc1 | 7% | 0% | 8% | 2% | -26
CCn1c2ccccc2c2cc(NC(=O)COc3ccccc3)ccc21 | 18µM* | 23µM* | -25% | -23% | -3
Cc1cc(C)c(C#N)c(SCC(=O)Nc2ccc3c(c2)OCO3)n1 | -18% | -23% | 13% | 16% | 46
CCC(=N\NC(=O)COc1ccccc1OC)/C(CC)=N/NC(=O)COc1ccccc1OC | -12% | -25% | -3% | -3% | 11
CCCc1nc2ccc(NC(C)=O)cc2c(=O)n1Cc1ccc(Cl)cc1 | ? | 23µM* | -6% | -10% | ?
O=C(CNS(=O)(=O)c1ccccc1)OCC(=O)c1ccc([N+](=O)[O-])cc1 | 21µM* | ? | -4% | -4% | 0
CCC(C)(C)n1nnnc1C(C(C)C)N1CCSCC1 (stereo not drawn) | -4% | -11% | -7% | -3% | -11
OC(c1ccc(Cl)c(F)c1)c1ncc(-c2ccccc2C(F)(F)F)[nH]1 (stereo not drawn) | ? | ? | 0% | -19% | 32
